Measured values published in the supplement of paper PMC10849652.
About 7,900 targets were measured; listed, in parts, are those with a hit and a random draw of the rest. About 0.6% of all pairs of compound and target were hits. Values without a mark were called inactive.

Experiments:
Experiment in all cases: log2 fold change, soluble protein after heating vs DMSO (PISA); higher = thermal stabilisation; K562 cells, 10 uM, 30 min; active = over 0.2 and 3.5 SD of the protein, either way, in both replicates (recomputed)
[1] = compound: CC1=C(C=C(C=C1)NC(=O)C2=CC(=CC=C2)C(C)(C)C#N)NC3=CC4=C(C=C3)N=CN(C4=O)C
Summary of the method: (§1)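 Soluble protein was quantified by TMTpro 16plex LC-MS/MS after channel sums were equalised. It was obtained as the supernatant after 21,000xg for 90 min from pooled aliquots of K562 cells (2×10^6 cells/mL, 10 μM compound, 30 min) heated for 3 min across 48°C-58°C and extracted in PBS with 0.5% NP-40 at 4°C. Thermal stability values are relative to control samples and come from duplicates. They are given as log2 fold changes.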

[2] = compound: CC1=C(C=C(C=C1)NC(=O)C2=CC(=CC=C2)N(C)C)NC(=O)C3=CC=C(C=C3)O
Summary of the method: as §1

[3] = compound: CC1=CC=C(C=C1)SC2=C3C=C(SC3=CN=C2)C(=O)N
Summary of the method: as §1

[4] = compound: CC1=NC(=CC=C1)C2=C(N=C(N2)C(C)(C)C)C3=CC4=NC=CN=C4C=C3
Summary of the method: as §1

Nexturastat A = compound: CCCCN(Cc1ccc(C(=O)NO)cc1)C(=O)Nc1ccccc1 [Nexturastat A]
Summary of the method: as §1

vemurafenib = compound: CCCS(=O)(=O)Nc1ccc(F)c(C(=O)c2c[nH]c3ncc(-c4ccc(Cl)cc4)cc23)c1F [vemurafenib]
Summary of the method: as §1

[5] = compound: CCCS(=O)(=O)Nc1ccc(F)c(C(=O)c2c[nH]c3ncc(Cl)cc23)c1F
Summary of the method: as §1

[6] = compound: CCCc1cc(C)[nH]c(=O)c1CNC(=O)c1cc(-c2ccnc(N3CCN(C)CC3)c2)cc2c1cnn2C(C)C
Summary of the method: as §1

givinostat = compound: CCN(CC)Cc1ccc2cc(COC(=O)Nc3ccc(C(=O)NO)cc3)ccc2c1 [givinostat]
Summary of the method: as §1

barasertib = compound: CCN(CCCOc1ccc2c(Nc3cc(CC(=O)Nc4cccc(F)c4)[nH]n3)ncnc2c1)CCOP(=O)(O)O [barasertib]
Summary of the method: as §1

Sequence of UniProt Q92797 (Q92797 whole entry, looked up): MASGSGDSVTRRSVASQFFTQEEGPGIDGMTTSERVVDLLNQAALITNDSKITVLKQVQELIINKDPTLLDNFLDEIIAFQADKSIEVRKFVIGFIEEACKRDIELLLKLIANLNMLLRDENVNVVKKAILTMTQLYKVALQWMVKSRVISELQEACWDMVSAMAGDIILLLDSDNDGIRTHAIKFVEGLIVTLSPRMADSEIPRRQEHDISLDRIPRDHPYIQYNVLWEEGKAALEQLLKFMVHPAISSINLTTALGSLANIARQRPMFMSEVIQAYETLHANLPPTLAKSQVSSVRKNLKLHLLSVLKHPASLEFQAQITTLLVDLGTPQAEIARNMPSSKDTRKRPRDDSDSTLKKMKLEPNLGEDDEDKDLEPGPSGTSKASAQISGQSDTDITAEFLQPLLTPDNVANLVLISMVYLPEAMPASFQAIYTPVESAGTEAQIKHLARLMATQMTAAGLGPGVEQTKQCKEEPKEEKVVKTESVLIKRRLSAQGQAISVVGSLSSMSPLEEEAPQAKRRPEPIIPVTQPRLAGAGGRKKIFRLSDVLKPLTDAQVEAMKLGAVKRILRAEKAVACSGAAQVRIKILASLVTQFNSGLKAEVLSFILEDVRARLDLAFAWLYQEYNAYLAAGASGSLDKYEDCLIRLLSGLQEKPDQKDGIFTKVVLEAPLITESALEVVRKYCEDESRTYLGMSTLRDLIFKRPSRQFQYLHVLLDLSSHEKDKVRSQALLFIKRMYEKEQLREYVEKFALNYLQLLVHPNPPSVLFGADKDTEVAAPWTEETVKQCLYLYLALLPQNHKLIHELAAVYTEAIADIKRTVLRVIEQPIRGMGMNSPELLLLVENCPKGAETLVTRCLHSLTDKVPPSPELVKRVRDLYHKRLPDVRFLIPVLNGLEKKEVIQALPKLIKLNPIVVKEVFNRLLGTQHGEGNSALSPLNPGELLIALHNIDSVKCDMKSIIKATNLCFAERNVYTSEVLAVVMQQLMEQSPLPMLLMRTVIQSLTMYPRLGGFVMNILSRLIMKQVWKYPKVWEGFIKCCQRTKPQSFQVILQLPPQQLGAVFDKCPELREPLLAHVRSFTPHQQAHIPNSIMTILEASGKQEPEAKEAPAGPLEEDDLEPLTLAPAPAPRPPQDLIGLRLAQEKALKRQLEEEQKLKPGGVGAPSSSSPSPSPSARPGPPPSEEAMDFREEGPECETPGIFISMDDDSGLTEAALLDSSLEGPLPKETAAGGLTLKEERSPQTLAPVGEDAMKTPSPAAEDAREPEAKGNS
Sequence of UniProt Q9NZ01 (Q9NZ01 whole entry, looked up): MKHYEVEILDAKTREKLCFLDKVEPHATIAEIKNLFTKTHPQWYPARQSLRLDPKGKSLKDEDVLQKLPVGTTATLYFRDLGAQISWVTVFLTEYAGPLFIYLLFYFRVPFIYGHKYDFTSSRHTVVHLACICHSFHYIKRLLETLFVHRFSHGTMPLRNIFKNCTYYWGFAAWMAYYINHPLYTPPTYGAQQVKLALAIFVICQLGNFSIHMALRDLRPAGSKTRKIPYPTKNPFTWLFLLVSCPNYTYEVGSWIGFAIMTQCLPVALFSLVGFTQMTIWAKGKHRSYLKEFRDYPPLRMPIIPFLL
Sequence of UniProt P78382 (P78382 whole entry, looked up): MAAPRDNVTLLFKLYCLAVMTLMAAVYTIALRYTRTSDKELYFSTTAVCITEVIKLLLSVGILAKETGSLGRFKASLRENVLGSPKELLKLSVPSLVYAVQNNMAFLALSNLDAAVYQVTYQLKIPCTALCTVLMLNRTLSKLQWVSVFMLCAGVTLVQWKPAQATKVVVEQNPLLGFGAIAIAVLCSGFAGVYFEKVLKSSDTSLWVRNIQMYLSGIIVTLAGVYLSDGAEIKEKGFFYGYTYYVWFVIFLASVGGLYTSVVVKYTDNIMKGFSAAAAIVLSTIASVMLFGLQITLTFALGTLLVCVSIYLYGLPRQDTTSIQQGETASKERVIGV
Sequence of UniProt Q01085 (Q01085 whole entry, looked up): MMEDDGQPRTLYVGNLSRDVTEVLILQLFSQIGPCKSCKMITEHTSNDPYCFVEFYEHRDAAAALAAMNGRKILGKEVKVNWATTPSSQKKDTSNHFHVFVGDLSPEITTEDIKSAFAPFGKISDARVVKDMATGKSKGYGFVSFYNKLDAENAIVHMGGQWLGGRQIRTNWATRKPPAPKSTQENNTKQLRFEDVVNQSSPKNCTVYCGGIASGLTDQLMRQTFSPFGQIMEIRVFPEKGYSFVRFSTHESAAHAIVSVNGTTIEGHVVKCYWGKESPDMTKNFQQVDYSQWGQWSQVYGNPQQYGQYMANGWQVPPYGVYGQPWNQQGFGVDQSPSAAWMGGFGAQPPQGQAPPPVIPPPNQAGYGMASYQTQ
Sequence of UniProt P04183 (P04183 whole entry, looked up): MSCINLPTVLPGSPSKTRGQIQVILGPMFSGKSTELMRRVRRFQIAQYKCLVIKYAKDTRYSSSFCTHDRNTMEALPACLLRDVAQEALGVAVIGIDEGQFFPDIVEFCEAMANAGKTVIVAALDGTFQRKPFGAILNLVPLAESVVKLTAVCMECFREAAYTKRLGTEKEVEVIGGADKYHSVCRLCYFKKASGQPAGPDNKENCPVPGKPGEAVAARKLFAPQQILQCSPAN
Sequence of UniProt Q9UH99 (Q9UH99 whole entry, looked up): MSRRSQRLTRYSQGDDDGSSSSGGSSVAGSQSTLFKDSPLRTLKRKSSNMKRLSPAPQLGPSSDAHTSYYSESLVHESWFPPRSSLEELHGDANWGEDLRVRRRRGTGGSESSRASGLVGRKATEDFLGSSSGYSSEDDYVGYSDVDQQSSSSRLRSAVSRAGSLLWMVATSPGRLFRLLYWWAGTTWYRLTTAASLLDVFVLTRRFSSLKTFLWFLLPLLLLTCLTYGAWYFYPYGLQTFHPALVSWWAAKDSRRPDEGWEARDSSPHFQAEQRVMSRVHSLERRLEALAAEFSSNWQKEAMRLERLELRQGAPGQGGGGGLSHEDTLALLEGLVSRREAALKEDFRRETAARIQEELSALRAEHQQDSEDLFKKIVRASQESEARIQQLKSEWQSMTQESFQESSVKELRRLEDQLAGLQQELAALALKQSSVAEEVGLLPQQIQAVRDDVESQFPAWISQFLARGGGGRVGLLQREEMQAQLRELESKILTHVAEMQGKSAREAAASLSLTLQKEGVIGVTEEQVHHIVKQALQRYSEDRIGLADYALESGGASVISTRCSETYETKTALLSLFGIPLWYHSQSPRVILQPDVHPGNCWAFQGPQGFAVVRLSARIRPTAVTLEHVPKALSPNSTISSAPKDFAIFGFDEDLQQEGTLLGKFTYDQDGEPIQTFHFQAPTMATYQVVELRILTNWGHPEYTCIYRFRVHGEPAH
Sequence of UniProt Q9Y4R8 (Q9Y4R8 whole entry, looked up): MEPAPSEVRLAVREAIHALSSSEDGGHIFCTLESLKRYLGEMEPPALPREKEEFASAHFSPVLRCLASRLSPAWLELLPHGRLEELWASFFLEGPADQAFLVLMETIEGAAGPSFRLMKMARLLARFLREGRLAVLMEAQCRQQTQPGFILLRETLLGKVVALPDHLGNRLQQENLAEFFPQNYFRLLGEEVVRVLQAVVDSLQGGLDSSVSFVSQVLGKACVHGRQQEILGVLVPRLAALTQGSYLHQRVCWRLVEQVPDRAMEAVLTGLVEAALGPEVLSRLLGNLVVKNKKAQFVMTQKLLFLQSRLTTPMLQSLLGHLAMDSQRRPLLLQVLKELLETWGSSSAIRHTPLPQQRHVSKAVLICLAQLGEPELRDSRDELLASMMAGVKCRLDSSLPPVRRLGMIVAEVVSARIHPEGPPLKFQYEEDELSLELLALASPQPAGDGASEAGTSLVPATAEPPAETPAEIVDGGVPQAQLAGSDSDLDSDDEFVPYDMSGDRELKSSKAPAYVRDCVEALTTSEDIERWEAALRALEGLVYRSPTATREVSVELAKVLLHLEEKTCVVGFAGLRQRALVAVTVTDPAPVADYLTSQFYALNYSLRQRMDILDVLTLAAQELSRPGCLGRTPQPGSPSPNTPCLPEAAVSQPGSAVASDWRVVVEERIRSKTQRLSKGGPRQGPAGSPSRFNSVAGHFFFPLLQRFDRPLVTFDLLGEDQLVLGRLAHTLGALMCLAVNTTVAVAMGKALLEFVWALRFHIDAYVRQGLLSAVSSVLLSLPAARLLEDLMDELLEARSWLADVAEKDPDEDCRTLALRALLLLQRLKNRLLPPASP
Sequence of UniProt Q16594 (Q16594 whole entry, looked up): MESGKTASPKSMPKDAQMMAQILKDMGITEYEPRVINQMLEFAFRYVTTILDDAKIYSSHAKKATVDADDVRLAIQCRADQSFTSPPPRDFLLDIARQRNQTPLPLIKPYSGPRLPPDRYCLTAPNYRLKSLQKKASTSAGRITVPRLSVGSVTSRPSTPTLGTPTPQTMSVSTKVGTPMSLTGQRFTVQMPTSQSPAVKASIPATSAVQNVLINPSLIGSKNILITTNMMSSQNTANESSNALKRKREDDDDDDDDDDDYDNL
Sequence of UniProt Q08170 (Q08170 whole entry, looked up): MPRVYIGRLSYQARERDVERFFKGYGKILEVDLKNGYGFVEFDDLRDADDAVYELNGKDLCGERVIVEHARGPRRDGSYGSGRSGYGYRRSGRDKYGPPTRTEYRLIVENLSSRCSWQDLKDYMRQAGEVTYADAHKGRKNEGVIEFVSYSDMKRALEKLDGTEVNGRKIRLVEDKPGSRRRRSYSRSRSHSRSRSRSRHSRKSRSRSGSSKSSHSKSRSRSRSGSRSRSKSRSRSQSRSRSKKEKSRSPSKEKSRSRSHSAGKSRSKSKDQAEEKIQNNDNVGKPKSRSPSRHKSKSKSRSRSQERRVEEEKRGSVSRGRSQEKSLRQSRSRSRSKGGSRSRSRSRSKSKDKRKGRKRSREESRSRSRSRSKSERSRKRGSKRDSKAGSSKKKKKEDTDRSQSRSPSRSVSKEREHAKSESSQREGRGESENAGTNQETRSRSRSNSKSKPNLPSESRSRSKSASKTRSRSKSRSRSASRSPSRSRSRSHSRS
Sequence of UniProt Q9Y5L4 (Q9Y5L4 whole entry, looked up): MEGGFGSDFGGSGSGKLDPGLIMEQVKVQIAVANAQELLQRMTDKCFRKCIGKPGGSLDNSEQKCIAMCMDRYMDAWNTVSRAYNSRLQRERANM

| Target | log2 fold change [1] | log2 fold change [2] | log2 fold change [3] | log2 fold change [4] | log2 fold change (Nexturastat A) | log2 fold change (vemurafenib) | log2 fold change [5] | log2 fold change [6] | log2 fold change (givinostat) | log2 fold change (barasertib) |
| --- | --- | --- | --- | --- | --- | --- | --- | --- | --- | --- |
| SULT1A1 (UniProt P50225) | 0.015 | 0.162 | -0.022 | 0.025 | -0.023 | 0.135 | 0.037 | 0.092 | 0.044 | 0.068 |
| STEAP3 isoform 2 (UniProt Q658P3) | -0.009 | 0.015 | 0.008 | -0.003 | -0.05 | -0.027 | 0.007 | -0.025 | 0.005 | -0.004 |
| TAF9 (UniProt Q16594) | 0.125 | -0.007 | -0.092 | 0.018 | 0 | -0.017 | -0.097 | 0.02 | 0.019 | -0.019 |
| SLC25A39 (UniProt Q9BZJ4) | -0.029 | 0.011 | 0.207 | 0.129 | -0.037 | -0.019 | -0.048 | -0.133 | -0.092 | 0.088 |
| SUN2 (UniProt Q9UH99) | 0.023 | 0.001 | -0.017 | -0.025 | 0.005 | -0.026 | 0.015 | 0.013 | 0.005 | -0.012 |
| TIAL1 isoform 2 (UniProt Q01085) | -0.009 | 0.015 | -0.019 | 0.08 | 0.005 | 0.023 | 0.002 | -0.007 | -0.022 | -0.021 |
| TM9SF2 (UniProt Q99805) | 0.056 | -0.009 | -0.005 | -0.001 | -0.039 | -0.03 | 0.018 | -0.004 | -0.019 | 0.035 |
| SNX5 (UniProt Q9Y5X3) | 0.001 | 0.015 | 0.009 | 0.039 | -0.074 | 0.009 | 0.035 | -0.031 | 0.013 | 0.04 |
| ST6GAL1 (UniProt P15907) | 0.025 | -0.032 | -0.028 | -0.064 | -0.031 | -0.1 | -0.069 | 0.047 | -0.005 | -0.014 |
| SLC27A4 (UniProt Q6P1M0) | -0.074 | -0.072 | 0.011 | -0.096 | -0.014 | -0.039 | -0.031 | -0.017 | 0.021 | 0.056 |
| SSR3 isoform 2 (UniProt Q9UNL2) | -0.032 | 0.123 | -0.014 | 0.022 | -0.103 | 0.11 | -0.011 | -0.075 | -0.042 | 0.017 |
| TBC1D9B (UniProt Q66K14) | -0.028 | 0.116 | 0.05 | -0.032 | 0.361 (active) | 0.095 | 0.048 | -0.189 | 0.002 | 0.04 |
| TIMM29 (UniProt Q9BSF4) | -0.007 | -0.015 | -0.023 | -0.102 | -0.037 | -0.031 | 0.033 | 0 | 0.014 | 0.004 |
| TK1 (UniProt P04183) | -0.035 | 0.001 | 0.01 | -0.004 | 0.014 | 0.003 | -0.012 | -0.095 | 0.011 | 0.011 |
| TANK (UniProt Q92844) | -0.076 | 0.059 | 0.007 | 0.028 | -0.047 | -0.031 | -0.018 | 0.065 | 0.013 | 0.089 |
| ST3GAL2 (UniProt Q16842) | 0.064 | -0.054 | -0.216 | 0.066 | -0.012 | -0.032 | -0.013 | 0.212 | 0.078 | 0.112 |
| SMARCA4 (UniProt P51532) | 0.039 | -0.111 | -0.296 | -0.028 | 0.351 | -0.261 | -0.556 | -0.084 | 0.159 | 0.137 |
| TIMM13 (UniProt Q9Y5L4) | 0.086 | -0.048 | 0.03 | 0.143 | -0.19 | 0.072 | 0.015 | 0.085 | 0.089 | -0.035 |
| TFRC (UniProt P02786) | -0.008 | 0.023 | 0.02 | 0.026 | -0.067 | -0.002 | -0.007 | -0.026 | 0.004 | -0.015 |
| TELO2 (UniProt Q9Y4R8) | 0.04 | -0.026 | 0.028 | -0.057 | 0.143 | 0.12 | 0.089 | 0.014 | 0.084 | 0.05 |
| SYMPK (UniProt Q92797) | 0.042 | -0.004 | 0.05 | 0.005 | -0.103 | 0.119 | 0.212 | 0.051 | 0.145 | 0.042 |
| SLC30A10 (UniProt Q6XR72) | 0.028 | -0.102 | 0.131 | 0.001 | -0.545 (active) | -0.031 | -0.073 | -0.086 | -0.002 | -0.025 |
| SLC7A6OS (UniProt Q96CW6) | -0.065 | -0.033 | -0.042 | -0.075 | -0.031 | -0.015 | 0.013 | -0.025 | 0.017 | 0.01 |
| TBC1D23 (UniProt Q9NUY8) | 0.029 | -0.038 | 0.005 | 0.005 | -0.071 | 0.035 | 0.034 | -0.074 | 0.006 | 0.041 |
| SLC35A1 (UniProt P78382) | -0.027 | 0 | -0.045 | 0.06 | -0.037 | 0.382 (active) | 0 | -0.07 | -0.024 | -0.05 |
| STK26 (UniProt Q9P289) | -0.083 | -0.037 | 0.068 | 0.015 | 0.044 | -0.04 | -0.03 | 0.014 | 0.086 | 0.08 |
| TARBP1 (UniProt Q13395) | 0.069 | 0.001 | 0.002 | -0.01 | 0.016 | 0.036 | -0.062 | -0.067 | -0.017 | 0.023 |
| SRSF4 (UniProt Q08170) | 0.042 | -0.001 | -0.067 | -0.032 | 0.074 | -0.027 | 0.017 | 0.224 | 0.052 | -0.064 |
| TECR (UniProt Q9NZ01) | -0.017 | -0.034 | 0.031 | 0.069 | -0.043 | 0.021 | 0.113 | -0.084 | 0.011 | 0.007 |
